Test results taken from PubChem BioAssay (NCATS).
Unmarked numbers belong to inactive results. Results filed as inconclusive are left out. Activity calls are given as the source filed them. Unless noted, calls come from the whole dose curve; as a rule, active = well fitted curve in either direction with a large enough effect (not every such curve was filed as active); inconclusive = small, poorly fitted or top-dose-only effect, or another doubt; inactive = flat fitted curve, though single readings scatter.

Tests used:
[1] = biological target: Lysosomal acid glucosylceramidase (Homo sapiens) (UniProt P04062); assay: Glucocerebrosidase-p2 (AID 348; in the data active = potency below about 10 µM; note: potency is the fitted concentration of half-maximal effect); conditions: purified GBA, blue fluorogenic substrate, 40 min
Sequence of Lysosomal acid glucosylceramidase (Homo sapiens) (P04062 whole entry, looked up): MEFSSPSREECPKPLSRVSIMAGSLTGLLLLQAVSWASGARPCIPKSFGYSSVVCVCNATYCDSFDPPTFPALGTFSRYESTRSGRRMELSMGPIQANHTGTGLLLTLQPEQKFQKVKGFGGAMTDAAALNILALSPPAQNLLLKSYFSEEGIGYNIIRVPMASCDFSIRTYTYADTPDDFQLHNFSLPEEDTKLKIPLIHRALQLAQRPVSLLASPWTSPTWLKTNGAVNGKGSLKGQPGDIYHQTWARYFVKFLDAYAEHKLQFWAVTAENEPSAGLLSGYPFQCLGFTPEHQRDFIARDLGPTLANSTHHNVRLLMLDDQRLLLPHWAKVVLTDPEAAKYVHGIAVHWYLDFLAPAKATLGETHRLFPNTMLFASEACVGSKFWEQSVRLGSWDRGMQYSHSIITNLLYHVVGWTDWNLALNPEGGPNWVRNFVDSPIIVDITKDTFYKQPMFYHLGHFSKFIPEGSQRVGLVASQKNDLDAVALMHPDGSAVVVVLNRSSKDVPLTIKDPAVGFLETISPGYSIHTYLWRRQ
Outline: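 Compounds titrated from 0.6 nM upwards against 0.2 nM enzyme in pH 5.9 citric acid/KH2PO4, taurocholate, tween-20; blue fluorogenic substrate 80 uM, 40 min room temperature, stopped and read Ex 365/Em 440 for AC50.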

[2] = AP1 Signaling Pathway (AID 357); conditions: ME-180 AP-1-bla reporter, EGF-induced, beta-lactamase ratio, 5 h; at 7.69 µM (top of the series) unless noted;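 note: ME-180 reporter cells stimulated with EGF at its EC50 level; % is set by controls: 0 for no effect and ±100 for the full control effect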
Outline: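 A ratiometric CCF4 readout (405 nm excitation; 460 and 530 nm emission) quantified AP-1-driven beta-lactamase in ME-180 cells after 5 h with compound and EC50 EGF; AC50 values were derived for activators and inhibitors.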

[3] = NFAT Signaling Pathway (AID 444); conditions: Jurkat NFAT-bla M1, carbachol, beta-lactamase ratio, 5 h; at 7.69 µM (top of the series) unless noted;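 note: carbachol stimulus at about its EC50 of 1 µM final; % is set by controls: 0 for no effect and ±100 for the full control effect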
Outline: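 Jurkat cells carrying an NFAT-driven β-lactamase reporter and co-transfected muscarinic M1 receptor were treated with compound plus carbachol (1 uM final, an EC50 level) for 5 h at 37 °C. CCF4 loading followed for 1 h at RT; 460/530 nm ratio gave %activity.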

[4] = Stat Signaling Pathway (AID 446); conditions: ME-180 SIE beta-lactamase reporter, IL-6 stimulated, 5 h; at 7.69 µM (top of the series) unless noted;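 note: ME-180 cervical cancer cells given 40 pM IL-6 alongside compound; SIE-controlled beta-lactamase reporter measured as 460/530 nm FRET emission ratio; % is set by controls: 0 for no effect and ±100 for the full control effect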
Outline: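 ME-180 cells carrying a SIE-driven beta-lactamase reporter are stimulated with 40 pM IL-6 for 5 h at 37C in the presence of compound. The 460/530 nm FRET substrate ratio is read after 2.5 h at RT. Data are normalised to 300 pM IL-6 and to 125 nM JAK inhibitor controls.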

[5] = biological target: Glucocorticoid receptor (Homo sapiens) (UniProt P04150); assay: GR-GFP Redistribution (AID 450;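 active = compounds whose dose series gives a full or clear partial fitted curve of increased nuclear translocation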; note: potency is the fitted concentration of half-maximal effect); conditions: U2OS GR-GFP nuclear translocation, laser cytometry, 2 h
Sequence of Glucocorticoid receptor (Homo sapiens) (P04150 whole entry, looked up, the tested form may be a part): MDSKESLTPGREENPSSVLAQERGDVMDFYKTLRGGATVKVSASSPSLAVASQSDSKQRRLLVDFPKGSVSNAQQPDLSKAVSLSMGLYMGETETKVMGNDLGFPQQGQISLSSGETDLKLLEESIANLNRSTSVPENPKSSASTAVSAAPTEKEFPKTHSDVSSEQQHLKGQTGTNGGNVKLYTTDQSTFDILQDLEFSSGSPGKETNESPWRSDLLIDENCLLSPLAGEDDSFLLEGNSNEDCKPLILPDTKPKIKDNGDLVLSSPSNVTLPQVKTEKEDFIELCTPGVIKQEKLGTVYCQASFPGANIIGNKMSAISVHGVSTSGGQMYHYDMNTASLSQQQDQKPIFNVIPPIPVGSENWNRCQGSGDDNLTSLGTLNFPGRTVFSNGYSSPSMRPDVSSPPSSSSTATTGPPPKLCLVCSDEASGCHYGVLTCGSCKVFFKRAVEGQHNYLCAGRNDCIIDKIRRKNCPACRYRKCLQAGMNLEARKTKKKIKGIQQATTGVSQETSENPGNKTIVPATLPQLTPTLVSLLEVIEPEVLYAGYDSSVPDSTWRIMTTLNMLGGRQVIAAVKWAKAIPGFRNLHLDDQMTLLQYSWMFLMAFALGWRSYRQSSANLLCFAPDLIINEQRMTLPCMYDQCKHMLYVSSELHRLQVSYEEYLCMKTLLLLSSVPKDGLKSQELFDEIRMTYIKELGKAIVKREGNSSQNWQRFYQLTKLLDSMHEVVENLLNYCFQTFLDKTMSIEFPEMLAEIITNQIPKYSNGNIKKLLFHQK

[6] = biological target: Glucocorticoid receptor (Homo sapiens) (UniProt P04150); assay: GR-EFC Redistribution (AID 451; calls by dose curve; note: potency is the fitted concentration of half-maximal effect); conditions: CHO-K1 GR-EFC translocation, beta-gal luminescence, 2 h
Outline: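 CHO-K1 cells stably expressing nuclear-localized β-gal enzyme acceptor and GR fused C-terminally to the enzyme donor fragment; ligand-driven nuclear translocation restores β-gal by complementation. Compounds titrated up to 46 uM final, 2 h at 37 °C; luminescence read.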

[7] = biological target: Mitogen-activated protein kinase 10 (Mus musculus) (UniProt Q61831); assay: JNK3 AlphaScreen Assay (AID 530); conditions: JNK3 lysate, c-Jun phosphorylation; series mostly up to 11.4 µM;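 note: kinase came from lysate of stimulated human HepG2 cells; signal reports phosphorylation of biotinylated GST-cJun 1-79 at Ser73 with 10 µM ATP; % is set by controls: 0 for no effect and ±100 for the full control effect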
Outline: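 Inhibitors reduce antibody binding to phosphorylated biotin-cJun, lowering AlphaScreen luminescence. Lysates from HepG2 cells pre-activated by IL-1beta plus TNF-alpha supplied JNK3; compounds were titrated.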

[8] = biological target: 3',5'-cyclic-AMP phosphodiesterase 4B (Homo sapiens) (UniProt Q07343); assay: qHTS Assay for Inhibitors of PDE-IV (AID 607; active = well fitted activation curve with a large enough effect in the main read-out, with a control signal flat, not every such curve was filed as active; note: % of control where 0% means no effect); conditions: HEK293 ACTOne CNG channel cells, membrane potential fluorescence; series mostly up to 22.9 µM
Sequence of 3',5'-cyclic-AMP phosphodiesterase 4B (Homo sapiens) (Q07343 whole entry, looked up): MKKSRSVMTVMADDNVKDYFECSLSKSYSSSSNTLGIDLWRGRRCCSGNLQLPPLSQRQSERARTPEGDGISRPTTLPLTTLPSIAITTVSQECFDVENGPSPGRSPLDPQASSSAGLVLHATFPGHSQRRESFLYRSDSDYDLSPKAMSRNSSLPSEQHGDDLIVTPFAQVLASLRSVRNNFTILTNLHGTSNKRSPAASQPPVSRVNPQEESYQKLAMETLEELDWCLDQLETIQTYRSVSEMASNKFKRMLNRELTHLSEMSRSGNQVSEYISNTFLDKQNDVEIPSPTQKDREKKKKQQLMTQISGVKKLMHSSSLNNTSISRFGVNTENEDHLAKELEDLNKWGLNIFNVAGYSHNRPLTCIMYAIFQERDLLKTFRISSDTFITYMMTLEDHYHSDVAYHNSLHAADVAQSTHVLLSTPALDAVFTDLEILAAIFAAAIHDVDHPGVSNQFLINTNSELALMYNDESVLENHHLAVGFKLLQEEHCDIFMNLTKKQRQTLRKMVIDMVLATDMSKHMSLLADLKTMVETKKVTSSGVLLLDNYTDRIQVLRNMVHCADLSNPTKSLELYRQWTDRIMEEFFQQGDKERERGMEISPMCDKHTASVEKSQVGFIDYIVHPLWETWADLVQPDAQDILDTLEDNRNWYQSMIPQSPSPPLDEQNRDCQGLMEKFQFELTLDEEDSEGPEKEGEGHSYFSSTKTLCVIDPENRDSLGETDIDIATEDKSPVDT
Outline: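 HEK293 ACTOne cells with CNG channel (1000/well), endogenous PDE4; membrane potential dye, compounds up to 22.9 uM final. Fluorescence Ex 535/Em 590; RO 20-1724 (100 uM final) as reference.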

[9] = qHTS Assay for Identification of Small Molecule Agonists for Hypoxia Response Element Signaling Pathway (AID 914; active = well fitted activation curve with a large enough effect in the signal ratio, with a control signal flat, not every such curve was filed as active; the % refers to the signal ratio; note: % of control where 0% means no effect); conditions: ME-180 (cervical carcinoma) HRE-bla reporter, beta-lactamase ratio, CoCl2, 17 h; activation: hits give high values
Outline: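 Compounds in a titration series were added to ME-180 reporter cells alongside an EC50 level of CoCl2. After 17 hours, beta-lactamase activity was read as the 460nm/530nm emission ratio of CCF4, giving AC50 values.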

[10] = biological target: Cytochrome P450 2D6 (Homo sapiens) (UniProt P10635); assay: qHTS Assay for Inhibitors and Substrates of Cytochrome P450 2D6 (AID 891; active = well fitted curve in the direction sought with a large enough effect; an effect the other way counts as inactive or inconclusive; note: nearly all actives have a fitted effect of over 60% in size; note: potency is the fitted concentration of half-maximal effect); conditions: recombinant CYP2D6, luciferin-ME EGE luminescence; series mostly up to 11.4 µM
Sequence of Cytochrome P450 2D6 (Homo sapiens) (P10635 whole entry, looked up): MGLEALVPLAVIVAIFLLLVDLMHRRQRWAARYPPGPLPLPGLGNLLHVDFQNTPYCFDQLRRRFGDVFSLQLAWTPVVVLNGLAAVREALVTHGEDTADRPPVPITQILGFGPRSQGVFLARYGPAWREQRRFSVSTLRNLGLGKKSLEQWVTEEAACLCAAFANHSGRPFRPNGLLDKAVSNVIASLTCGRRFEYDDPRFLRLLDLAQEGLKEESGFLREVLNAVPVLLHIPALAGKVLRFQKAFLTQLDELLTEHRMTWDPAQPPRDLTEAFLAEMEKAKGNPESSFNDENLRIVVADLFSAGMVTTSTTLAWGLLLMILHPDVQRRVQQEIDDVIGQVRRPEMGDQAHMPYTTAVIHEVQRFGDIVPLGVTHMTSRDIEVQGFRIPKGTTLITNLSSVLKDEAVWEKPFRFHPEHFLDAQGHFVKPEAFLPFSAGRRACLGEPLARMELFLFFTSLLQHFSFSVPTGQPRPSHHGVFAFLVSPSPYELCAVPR
Outline: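 Human CYP2D6 (5 nM) with 30 uM Luciferin-ME EGE (at Km) in 100 mM KPO4, compound preincubated 10 min, then NADPH regeneration system for 60 min at room temperature. Luciferin read by luminescence; normalized to 1.43 uM quinidine.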

[11] = biological target: Cytochrome P450 3A4 (Homo sapiens) (UniProt P08684); assay: qHTS Assay for Activators of Cytochrome P450 3A4 (AID 885; active = well fitted curve in the direction sought with a large enough effect; an effect the other way counts as inactive or inconclusive; note: nearly all actives have a fitted effect of over 65% in size); conditions: recombinant CYP3A4, Luciferin-PPXE luminescence, 60 min; series mostly up to 11.4 µM
Sequence of Cytochrome P450 3A4 (Homo sapiens) (P08684 whole entry, looked up): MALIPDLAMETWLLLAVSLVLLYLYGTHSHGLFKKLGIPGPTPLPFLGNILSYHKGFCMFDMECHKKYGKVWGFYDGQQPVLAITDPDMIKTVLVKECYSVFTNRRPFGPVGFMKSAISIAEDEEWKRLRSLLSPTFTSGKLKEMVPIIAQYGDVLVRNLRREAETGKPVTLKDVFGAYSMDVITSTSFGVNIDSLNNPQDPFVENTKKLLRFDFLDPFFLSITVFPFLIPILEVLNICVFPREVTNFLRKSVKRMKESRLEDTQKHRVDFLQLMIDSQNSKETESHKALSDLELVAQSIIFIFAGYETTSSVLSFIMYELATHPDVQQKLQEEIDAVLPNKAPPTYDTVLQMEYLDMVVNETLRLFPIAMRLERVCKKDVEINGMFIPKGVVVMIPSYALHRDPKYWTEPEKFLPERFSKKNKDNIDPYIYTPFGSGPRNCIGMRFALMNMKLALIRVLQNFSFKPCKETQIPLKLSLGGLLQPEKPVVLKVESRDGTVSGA
Outline: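 Human CYP3A4 (20 nM) with Luciferin-PPXE at 25 uM (its KM) in 200 mM KPO4; 10 min compound preincubation, then NADPH regeneration and 60 min reaction at RT. Luciferin read by luminescence; normalized to 57 uM ketoconazole full inhibition.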

[12] = biological target: Cytochrome P450 2C19 (Homo sapiens) (UniProt P33261); assay: qHTS Assay for Inhibitors and Substrates of Cytochrome P450 2C19 (AID 899; active = well fitted curve in the direction sought with a large enough effect; an effect the other way counts as inactive or inconclusive; note: nearly all actives have a fitted effect of over 60% in size; note: potency is the fitted concentration of half-maximal effect); conditions: recombinant CYP2C19, luciferin-H EGE luminescence; series mostly up to 11.4 µM
Sequence of Cytochrome P450 2C19 (Homo sapiens) (P33261 whole entry, looked up): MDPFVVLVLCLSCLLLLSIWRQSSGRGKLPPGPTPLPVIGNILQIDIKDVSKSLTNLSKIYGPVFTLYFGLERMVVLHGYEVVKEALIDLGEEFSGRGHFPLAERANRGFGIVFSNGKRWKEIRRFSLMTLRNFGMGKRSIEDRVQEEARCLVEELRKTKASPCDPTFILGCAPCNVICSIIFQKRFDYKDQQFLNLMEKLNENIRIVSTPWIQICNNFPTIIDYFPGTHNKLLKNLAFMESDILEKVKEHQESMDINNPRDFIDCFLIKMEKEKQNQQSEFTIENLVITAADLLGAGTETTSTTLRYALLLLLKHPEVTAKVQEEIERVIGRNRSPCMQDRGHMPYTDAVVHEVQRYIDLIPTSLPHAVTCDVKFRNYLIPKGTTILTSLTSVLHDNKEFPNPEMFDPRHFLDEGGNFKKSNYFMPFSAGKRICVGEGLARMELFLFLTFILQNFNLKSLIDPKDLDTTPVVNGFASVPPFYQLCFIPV
Outline: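 In 50mM KPO4, the reaction held 5nM enzyme and KM-level (10uM) Luciferin-H EGE; it ran 60 min at 37C after NADPH regeneration and a 10 min compound preincubation. Luminescence values were scaled to 57uM ketoconazole as complete inhibition.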

[13] = biological target: Cytochrome P450 3A4 (Homo sapiens) (UniProt P08684); assay: qHTS Assay for Inhibitors and Substrates of Cytochrome P450 3A4 (AID 884; active = well fitted curve in the direction sought with a large enough effect; an effect the other way counts as inactive or inconclusive; note: potency is the fitted concentration of half-maximal effect; nearly all actives have a fitted effect of over 50% in size); conditions: recombinant CYP3A4, Luciferin-PPXE luminescence; series mostly up to 57.1 µM
Outline: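 20 nM human CYP3A4 with 25 uM Luciferin-PPXE (at KM) in 200 mM KPO4, preincubated 10 min with compound; NADPH regeneration started a 60 min RT reaction. Luciferin detected by luminescence, normalized to 57 uM ketoconazole as full inhibition.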

Row | Structure (SMILES) | Potency [1] [µM] | activity change, negative = inhibition [2] [%] | activity change, negative = inhibition [3] [%] | activity, negative = inhibition [4] [%] | Potency [5] [µM] | Potency [6] [µM] | Potency [7] | Potency [8] | activation [9] [%] | Potency [10] | Potency [11] | Potency [12] | Potency [13]
1 | Cn1c(=O)c2[nH]c(CCNC(=O)c3ccccc3)nc2n(C)c1=O | > 11.4 | 5.92 | 10.4 | 3.06 | > 46 | > 9.22 | inactive | inactive | 8.28 |  |  |  | 
2 | CC1(C)N=C(N)N=C(N)N1c1cccc(OCc2cccc(N)c2)c1 | > 11.4 | 11.8 | -27.5 | -3.01 | > 46 | > 9.22 | inactive | inactive |  | 2.51 µM (active) |  |  | 
3 | c1cncc(CNCc2cccnc2)c1 | > 11.4 | -1.94 | 2.26 | 12.4 | > 46 | > 9.22 | inactive | inactive |  | inactive |  |  | 
4 | O=C(C[C@@H](C(=O)O)N1CCOCC1)c1ccccc1 | > 11.4 | 8.49 | -28.5 | -2.89 | > 46 | > 9.22 | inactive | inactive | 16 |  |  |  | 
5 | O=c1[nH]c(SCc2cccc([N+](=O)[O-])c2)nc2nc[nH]c12 | > 11.4 | -0.65 | -8.58 | 8.09 | > 46 | > 9.22 | inactive | inactive |  |  | inactive | inactive | 
6 | NS(=O)(=O)c1nc(S(=O)(=O)O)c2[nH]cnc2n1 | > 11.4 | 7.59 | 2.24 | 2.49 | > 46 | > 9.22 | inactive | inactive |  |  |  | inactive | 
7 | O=C(CON1C(=O)c2ccccc2C1=O)c1ccccc1 | > 11.4 | -3.99 | 4.1 | 1.01 | > 46 | > 9.22 | inactive | inactive | -13.1 |  |  |  | 
8 | O=S1(=O)CCN(c2ccccc2CC(c2c[nH]c3ccccc23)c2c[nH]c3ccccc23)CC1 | > 11.4 | -12.9 | -27.4 | -20.7 | > 46 | > 9.22 | inactive | inactive |  |  | inactive | 3.16 µM (active) | 
9 | Clc1ccc(CSC2=NCCN2)cc1Cl | > 11.4 | -9.06 | -19.4 | -8 | > 46 | > 9.22 | inactive | inactive |  | 3.16 µM (active) |  |  | 
10 | O=C(O)CC(CC(=O)O)C(=O)O | > 11.4 | -1.11 | 8.83 | 7.1 | > 46 |  | inactive | inactive |  |  |  |  | 
11 | CS(=O)(=O)c1ccc(/C=N\NC(N)=S)cc1 | > 11.4 | 2.65 | 1.52 | -2.81 | > 46 | > 9.22 |  | inactive |  |  |  |  | 
12 | c1ccc2sc(SCN(C3CCCCC3)C3CCCCC3)nc2c1 | > 11.4 | 4.99 | -7.96 | -3.43 | > 46 |  | inactive | inactive |  | 1.58 µM (active) |  |  | 
13 | Cc1ccc(N=Nc2c(O)c(S(=O)(=O)O)cc3cc(S(=O)(=O)O)ccc23)c(C)c1 | > 11.4 | 19.9 | 10.1 | -2.41 | > 46 | > 9.22 |  | inactive |  |  |  |  | 
14 | COc1ccc([C@@H](C)c2cc3c(cc2O)OCO3)cc1 | > 11.4 | -11.5 | -3.98 | 4.36 | > 46 | > 9.22 |  | inactive |  |  | inactive |  | 2.51 µM (active)
15 | O=S(=O)(O)c1ccc2c(N=Nc3cccc4ccccc34)c(O)c(S(=O)(=O)O)cc2c1 | > 11.4 | -5.27 | -7.38 | -0.528 | > 46 | > 9.22 |  | inactive |  |  |  |  | 
16 | O=C(O)/C=C\C=C/c1ccc2c(c1)OCO2 | > 11.4 | 6.54 | 5.9 | 1.24 | > 46 |  | inactive | inactive |  |  |  |  | 
17 | CC(C)(C)c1c2c(c(C(C)(C)C)c3c1OCN(Cc1ccccc1)C3)OCN(Cc1ccccc1)C2 | > 11.4 | 0.594 | 0.0878 | -2.37 | > 46 | > 9.22 | inactive |  |  |  |  | inactive | 
